Measured values published in PubChem BioAssay (EPA / NIEHS).
Inconclusive results are not listed. Where a structure was tested more than once in an assay, its records may differ in their call. Calls of active or inactive are those of the source. How the source made its calls, unless noted: active means hit-call score of the fitted dose curve at least 0.9, where 1 is the maximum; inactive means score below 0.9.

What was measured:
[1] = ATG_NFI_CIS: Attagene CIS-FACTORIAL HepG2 Assay for human Nuclear Factor I (NFI) (AID 2282989); conditions: HepG2 cis-regulatory reporter, NFI response element transcription; actives raise or lower the signal
Procedure, shortened: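 Read-out: reporter mRNA via RT-PCR plus capillary electrophoresis with fluorescence detection. Transiently transfected HepG2 (endogenous TF activity on cis promoters), 24 h compound exposure; gain or loss of signal fitted against DMSO.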

[2] = molecular target: Myc proto-oncogene protein (Homo sapiens) (UniProt P01106); experiment: ATG_Myc_CIS: Attagene CIS-FACTORIAL HepG2 Assay for human Myelocytomatosis (Myc) Proto-Oncogene Transcription Factor (AID 2282990); conditions: HepG2, Attagene cis-reporter transcription factor activity; actives raise or lower the signal
Sequence of Myc proto-oncogene protein (Homo sapiens) (P01106 whole entry, looked up): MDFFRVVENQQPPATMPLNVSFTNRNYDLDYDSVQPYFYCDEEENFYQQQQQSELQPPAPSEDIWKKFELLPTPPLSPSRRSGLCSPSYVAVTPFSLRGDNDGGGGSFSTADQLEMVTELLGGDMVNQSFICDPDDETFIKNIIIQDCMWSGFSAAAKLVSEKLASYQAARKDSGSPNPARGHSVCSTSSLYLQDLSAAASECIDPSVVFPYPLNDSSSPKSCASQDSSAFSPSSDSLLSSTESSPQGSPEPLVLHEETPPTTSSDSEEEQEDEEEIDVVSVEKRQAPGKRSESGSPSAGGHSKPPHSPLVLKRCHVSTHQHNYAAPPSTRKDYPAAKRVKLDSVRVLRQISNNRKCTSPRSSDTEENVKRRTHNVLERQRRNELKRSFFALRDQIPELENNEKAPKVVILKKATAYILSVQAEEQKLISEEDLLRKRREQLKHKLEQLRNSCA
Procedure, shortened: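 HepG2 cells transiently transfected with multiple cis-promoter-driven reporter transcription units, so endogenous TF activity is read. After 24 h compound exposure, reporter mRNA was quantified by RT-PCR, 6-FAM labelling, HpaI digestion and capillary electrophoresis; bidirectional fit versus DMSO.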

[3] = ATG_NRF2_ARE_CIS: Attagene CIS-FACTORIAL HepG2 Assay for human Nuclear Factor Erythroid 2 Related Factor 2 (NFR2) response to Antioxidant Response Elements (ARE) (AID 2282992); conditions: HepG2 Attagene ARE/NRF2 reporter, transcription factor activity; actives raise or lower the signal
Procedure, shortened: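 Readout: reporter mRNA quantified by RT-PCR plus FAM-labelled primer extension, HpaI digestion and capillary electrophoresis, 24 h after dosing transfected HepG2 cells. Gain or loss of signal is fitted bidirectionally against DMSO baseline.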

[4] = ATG_Oct_MLP_CIS: Attagene CIS-FACTORIAL HepG2 Assay for human Octamer-Binding Transcription Factor (Oct) (AID 2282993); conditions: HepG2 Attagene cis-factorial Oct reporter, mRNA; actives raise or lower the signal
Procedure, shortened: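 Read-out: reporter mRNA via RT-PCR plus capillary electrophoresis of 6-FAM-labelled fragments. Transiently transfected HepG2, 24 h exposure, endogenous TF activity on cis elements. Gain or loss of signal fitted relative to DMSO.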

[5] = molecular target: Cellular tumor antigen p53 (Homo sapiens) (UniProt P04637); experiment: ATG_p53_CIS: Attagene CIS-FACTORIAL HepG2 Assay for human p53 Transcription Factor (AID 2282994); conditions: HepG2 p53 cis-element reporter, Attagene mRNA; actives raise or lower the signal
Sequence of Cellular tumor antigen p53 (Homo sapiens) (P04637 whole entry, looked up): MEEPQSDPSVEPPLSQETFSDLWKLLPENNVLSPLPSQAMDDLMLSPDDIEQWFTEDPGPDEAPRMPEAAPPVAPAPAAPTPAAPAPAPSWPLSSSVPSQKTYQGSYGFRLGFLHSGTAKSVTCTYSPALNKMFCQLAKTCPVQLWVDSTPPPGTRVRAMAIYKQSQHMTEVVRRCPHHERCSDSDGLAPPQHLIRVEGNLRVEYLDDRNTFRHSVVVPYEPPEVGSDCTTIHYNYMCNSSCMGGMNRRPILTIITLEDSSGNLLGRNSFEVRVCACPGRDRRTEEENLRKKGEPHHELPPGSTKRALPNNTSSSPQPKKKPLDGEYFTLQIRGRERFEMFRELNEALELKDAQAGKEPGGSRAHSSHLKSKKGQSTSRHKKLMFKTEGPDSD
Procedure, shortened: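 Read-out: reporter mRNA by RT-PCR plus capillary electrophoresis with fluorescence detection. Human HepG2 liver cells carried transfected multi-reporter cis-element constructs, dosed 24 h. Gain or loss of signal fitted bidirectionally against DMSO control.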

[6] = molecular target: Nuclear receptor subfamily 1 group I member 2 (Homo sapiens) (UniProt O75469); experiment: ATG_PXR_TRANS: Attagene TRANS-FACTORIAL HepG2 Assay for human Pregnane X Receptor (PXR) (AID 2283008; active means hit-call score of the fitted dose curve at least 0.9, where 1 is the maximum)
Sequence of Nuclear receptor subfamily 1 group I member 2 (Homo sapiens) (O75469 whole entry, looked up, the tested form may be a part): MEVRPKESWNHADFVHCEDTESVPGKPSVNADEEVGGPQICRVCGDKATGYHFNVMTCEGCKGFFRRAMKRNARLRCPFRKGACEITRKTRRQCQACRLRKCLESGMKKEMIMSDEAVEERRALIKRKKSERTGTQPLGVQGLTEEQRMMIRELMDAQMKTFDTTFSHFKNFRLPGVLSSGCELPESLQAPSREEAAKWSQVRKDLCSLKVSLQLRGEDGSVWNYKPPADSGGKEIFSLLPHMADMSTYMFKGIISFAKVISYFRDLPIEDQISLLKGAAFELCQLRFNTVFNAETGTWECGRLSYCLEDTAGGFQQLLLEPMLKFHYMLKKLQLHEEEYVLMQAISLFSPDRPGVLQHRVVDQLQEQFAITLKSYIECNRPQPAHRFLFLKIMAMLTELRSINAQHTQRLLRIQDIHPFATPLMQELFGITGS
Procedure, shortened: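 Trans-factorial format: exogenous NR-Gal4 fusion activity, not endogenous factor, in transfected human HepG2 liver cells. After 24 h dosing, RNA isolated, reverse-transcribed, amplified and resolved by capillary electrophoresis; induction scored versus DMSO.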

[7] = molecular target: human Peroxisome Proliferator-activated Receptor alpha (PPARa), PPARA (gene 5465) (UniProt Q07869); experiment: ATG_PPARa_TRANS: Attagene TRANS-FACTORIAL HepG2 Assay for human Peroxisome Proliferator-activated Receptor alpha (PPARa) (AID 2283001; active means hit-call score of the fitted dose curve at least 0.9, where 1 is the maximum)
Sequence of human Peroxisome Proliferator-activated Receptor alpha (PPARa), PPARA (gene 5465) (Q07869 whole entry, looked up, the tested form may be a part): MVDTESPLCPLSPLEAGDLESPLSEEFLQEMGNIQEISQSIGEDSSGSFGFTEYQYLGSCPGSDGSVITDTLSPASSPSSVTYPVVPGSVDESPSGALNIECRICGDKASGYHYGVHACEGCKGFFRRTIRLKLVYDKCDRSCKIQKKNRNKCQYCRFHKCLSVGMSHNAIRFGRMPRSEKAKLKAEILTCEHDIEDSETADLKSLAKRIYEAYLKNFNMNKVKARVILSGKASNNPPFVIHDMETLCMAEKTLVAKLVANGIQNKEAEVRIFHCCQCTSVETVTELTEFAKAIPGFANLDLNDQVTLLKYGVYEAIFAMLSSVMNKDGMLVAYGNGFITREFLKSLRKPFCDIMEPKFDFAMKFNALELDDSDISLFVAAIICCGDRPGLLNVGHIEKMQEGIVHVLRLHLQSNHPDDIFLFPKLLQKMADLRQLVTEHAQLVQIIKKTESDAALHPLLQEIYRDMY
Procedure, shortened: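 Exposure: 24 h, transiently transfected HepG2 cells. Endpoint: GAL4-UAS reporter mRNA, RT-PCR with capillary electrophoresis fluorescence. Baseline: DMSO; increases fitted.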

[8] = molecular target: human RAR-related Orphan Receptor beta (RORb), RORB (gene 6096) (UniProt Q92753); experiment: ATG_RORb_TRANS: Attagene TRANS-FACTORIAL HepG2 Assay for human RAR-related Orphan Receptor beta (RORb) (AID 2283010; active means hit-call score of the fitted dose curve at least 0.9, where 1 is the maximum)
Sequence of human RAR-related Orphan Receptor beta (RORb), RORB (gene 6096) (Q92753 whole entry, looked up, the tested form may be a part): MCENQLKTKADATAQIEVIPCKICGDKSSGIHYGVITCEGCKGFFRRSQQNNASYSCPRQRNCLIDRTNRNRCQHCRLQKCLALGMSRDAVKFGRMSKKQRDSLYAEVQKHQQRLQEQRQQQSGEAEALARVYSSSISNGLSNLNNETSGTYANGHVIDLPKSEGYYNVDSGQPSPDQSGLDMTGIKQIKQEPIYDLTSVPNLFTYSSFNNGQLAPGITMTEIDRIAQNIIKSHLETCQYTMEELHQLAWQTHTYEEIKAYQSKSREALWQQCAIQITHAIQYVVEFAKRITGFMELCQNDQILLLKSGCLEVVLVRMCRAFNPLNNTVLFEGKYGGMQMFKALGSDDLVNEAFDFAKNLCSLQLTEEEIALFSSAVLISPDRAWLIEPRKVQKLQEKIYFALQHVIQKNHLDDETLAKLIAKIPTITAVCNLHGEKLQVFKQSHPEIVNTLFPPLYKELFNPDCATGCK
Procedure, shortened: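 HepG2, transient MRTU transfection (GAL4-UAS reporters, exogenous NR-Gal4 chimeras); 24 h compound exposure; total RNA → RT-PCR → 6-FAM primer extension → HpaI digest → CE fluorescence. Positive direction vs DMSO baseline.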

[9] = molecular target: Retinoic acid receptor alpha (Homo sapiens) (UniProt P10276); experiment: ATG_RARa_TRANS: Attagene TRANS-FACTORIAL HepG2 Assay for human Retinoic Acid Receptor alpha (RARa) (AID 2283005; active means hit-call score of the fitted dose curve at least 0.9, where 1 is the maximum)
Sequence of Retinoic acid receptor alpha (Homo sapiens) (P10276 whole entry, looked up, the tested form may be a part): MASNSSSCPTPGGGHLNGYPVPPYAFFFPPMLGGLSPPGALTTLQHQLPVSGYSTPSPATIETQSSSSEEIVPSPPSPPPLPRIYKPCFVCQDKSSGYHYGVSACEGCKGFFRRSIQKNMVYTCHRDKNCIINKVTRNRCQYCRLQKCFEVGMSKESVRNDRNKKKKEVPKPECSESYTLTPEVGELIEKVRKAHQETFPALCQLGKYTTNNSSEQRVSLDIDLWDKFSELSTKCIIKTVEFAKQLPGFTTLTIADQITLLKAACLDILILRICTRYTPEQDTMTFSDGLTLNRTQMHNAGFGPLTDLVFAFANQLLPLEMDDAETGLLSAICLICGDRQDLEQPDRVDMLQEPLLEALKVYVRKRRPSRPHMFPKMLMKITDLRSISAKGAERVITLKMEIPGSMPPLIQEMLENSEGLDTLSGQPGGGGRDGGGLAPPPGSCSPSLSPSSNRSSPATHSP
Procedure, shortened: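 HepG2 cells transiently transfected with multiple reporter units expressing chimeric RARα-GAL4 fusion, with GAL4-UAS-driven reporters. After 24 h compound exposure, reporter mRNA induction quantified by RT-PCR and capillary electrophoresis with fluorescent labeling; gain-of-signal fitted relative to DMSO control.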

[10] = molecular target: Peroxisome proliferator-activated receptor gamma (Homo sapiens) (UniProt P37231); experiment: ATG_PPARg_TRANS: Attagene TRANS-FACTORIAL HepG2 Assay for human Peroxisome Proliferator-activated Receptor-gamma (PPARg) (AID 2283007; active means hit-call score of the fitted dose curve at least 0.9, where 1 is the maximum)
Sequence of Peroxisome proliferator-activated receptor gamma (Homo sapiens) (P37231 whole entry, looked up): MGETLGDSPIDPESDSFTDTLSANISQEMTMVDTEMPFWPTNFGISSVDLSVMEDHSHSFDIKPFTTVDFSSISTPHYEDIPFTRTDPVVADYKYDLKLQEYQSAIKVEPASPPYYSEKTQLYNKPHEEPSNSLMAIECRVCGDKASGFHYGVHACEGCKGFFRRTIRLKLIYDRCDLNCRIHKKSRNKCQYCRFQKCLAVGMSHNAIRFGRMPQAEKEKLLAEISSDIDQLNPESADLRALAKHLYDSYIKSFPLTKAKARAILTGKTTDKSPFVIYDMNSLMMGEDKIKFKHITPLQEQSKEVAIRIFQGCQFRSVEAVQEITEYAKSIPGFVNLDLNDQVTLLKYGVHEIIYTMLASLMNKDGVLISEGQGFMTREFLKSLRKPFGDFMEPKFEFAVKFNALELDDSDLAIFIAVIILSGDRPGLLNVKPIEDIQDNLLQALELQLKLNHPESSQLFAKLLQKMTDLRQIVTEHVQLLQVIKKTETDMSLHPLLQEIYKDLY
Procedure, shortened: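 Human hepatoma HepG2, transient MRTU transfection, 24 h treatment. mRNA reporter signal by RT-PCR plus capillary electrophoresis, fluorescence detection; fitted for increase over DMSO negative control.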

[11] = molecular target: human Retinoic Acid Receptor gamma (RARg), RARG (gene 5916) (UniProt P13631); experiment: ATG_RARg_TRANS: Attagene TRANS-FACTORIAL HepG2 Assay for human Retinoic Acid Receptor gamma (RARg) (AID 2283009; active means hit-call score of the fitted dose curve at least 0.9, where 1 is the maximum)
Sequence of human Retinoic Acid Receptor gamma (RARg), RARG (gene 5916) (P13631 whole entry, looked up, the tested form may be a part): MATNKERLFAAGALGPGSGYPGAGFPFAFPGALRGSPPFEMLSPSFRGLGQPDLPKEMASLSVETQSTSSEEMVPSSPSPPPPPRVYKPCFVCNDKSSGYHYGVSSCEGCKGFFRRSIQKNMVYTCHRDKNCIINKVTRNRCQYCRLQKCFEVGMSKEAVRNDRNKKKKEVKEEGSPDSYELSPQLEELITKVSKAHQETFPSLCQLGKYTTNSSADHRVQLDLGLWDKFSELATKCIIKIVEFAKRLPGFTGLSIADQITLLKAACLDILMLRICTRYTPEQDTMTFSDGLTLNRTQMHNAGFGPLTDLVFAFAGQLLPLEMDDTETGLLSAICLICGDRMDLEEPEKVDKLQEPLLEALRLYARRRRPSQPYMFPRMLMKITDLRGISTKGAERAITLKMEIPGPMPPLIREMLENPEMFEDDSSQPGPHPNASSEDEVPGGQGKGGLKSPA
Procedure, shortened: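 Readout: reporter transcript levels via RT-PCR, 6-FAM primer-extension labelling, HpaI digestion and capillary electrophoresis. Cells: HepG2 carrying transfected RARg-GAL4 chimera plus UAS reporter set. Dosing 24 h; DMSO negative control.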

[12] = molecular target: human Peroxisome Proliferator-activated Receptor delta (PPARd), PPARD (gene 5467) (UniProt Q03181); experiment: ATG_PPARd_TRANS: Attagene TRANS-FACTORIAL HepG2 Assay for human Peroxisome Proliferator-activated Receptor delta (PPARd) (AID 2283002; active means hit-call score of the fitted dose curve at least 0.9, where 1 is the maximum)
Sequence of human Peroxisome Proliferator-activated Receptor delta (PPARd), PPARD (gene 5467) (Q03181 whole entry, looked up, the tested form may be a part): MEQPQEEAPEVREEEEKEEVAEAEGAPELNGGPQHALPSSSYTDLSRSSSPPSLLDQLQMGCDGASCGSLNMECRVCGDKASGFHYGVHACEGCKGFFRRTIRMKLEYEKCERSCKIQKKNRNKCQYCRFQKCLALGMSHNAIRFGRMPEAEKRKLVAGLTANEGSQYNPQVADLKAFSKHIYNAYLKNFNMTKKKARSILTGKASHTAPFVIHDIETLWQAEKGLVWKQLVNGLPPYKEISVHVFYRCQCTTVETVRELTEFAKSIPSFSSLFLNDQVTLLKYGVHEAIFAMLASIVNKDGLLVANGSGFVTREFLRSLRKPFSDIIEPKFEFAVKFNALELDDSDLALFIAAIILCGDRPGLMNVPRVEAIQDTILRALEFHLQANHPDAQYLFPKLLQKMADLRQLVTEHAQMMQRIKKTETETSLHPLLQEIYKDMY
Procedure, shortened: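 HepG2 cells transiently transfected with multiplexed GAL4-UAS reporter units and exogenous chimeric NR-Gal4 proteins; 24 h compound exposure. Reporter mRNA measured by RT-PCR, 6-FAM labelling, HpaI digestion and capillary electrophoresis; gain of signal versus DMSO.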

[13] = molecular target: human Retinoic Acid Receptor beta (RARb), RARB (gene 5915) (UniProt P10826); experiment: ATG_RARb_TRANS: Attagene TRANS-FACTORIAL HepG2 Assay for human Retinoic Acid Receptor beta (AID 2283004; active means hit-call score of the fitted dose curve at least 0.9, where 1 is the maximum)
Sequence of human Retinoic Acid Receptor beta (RARb), RARB (gene 5915) (P10826 whole entry, looked up, the tested form may be a part): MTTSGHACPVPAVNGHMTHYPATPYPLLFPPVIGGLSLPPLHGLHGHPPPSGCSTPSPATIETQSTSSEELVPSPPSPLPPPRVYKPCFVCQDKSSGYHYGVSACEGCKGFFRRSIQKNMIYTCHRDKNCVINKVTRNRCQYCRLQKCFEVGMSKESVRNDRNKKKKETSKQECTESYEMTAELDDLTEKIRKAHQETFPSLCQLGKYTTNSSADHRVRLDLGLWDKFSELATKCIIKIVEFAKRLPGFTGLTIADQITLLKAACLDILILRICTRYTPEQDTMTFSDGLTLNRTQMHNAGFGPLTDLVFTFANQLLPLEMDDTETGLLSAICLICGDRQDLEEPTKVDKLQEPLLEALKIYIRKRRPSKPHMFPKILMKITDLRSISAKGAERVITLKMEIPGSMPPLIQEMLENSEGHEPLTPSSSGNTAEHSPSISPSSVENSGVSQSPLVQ
Procedure, shortened: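 Readout is reporter mRNA induction: RNA reverse-transcribed, PCR-amplified, FAM-labelled, HpaI-cut and resolved by capillary electrophoresis. Transiently transfected HepG2 cells carrying exogenous NR–Gal4 chimeras were dosed for 24 h; activity fitted upward relative to DMSO.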

[14] = BSK_3C_TissueFactor: BioMAP Diversity Plus: 3C Assay for Tissue Factor Biomarker Activity (AID 2282997); conditions: BioMAP 3C HUVEC, tissue factor biomarker readout; actives raise or lower the signal
Procedure, shortened: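 HUVEC, 3C system, 24 h post-dose; Tissue Factor by ELISA; bidirectional fit vs DMSO baseline.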

[15] = BSK_3C_uPAR: BioMAP Diversity Plus: 3C Assay for Urokinase-type plasminogen activator receptor (uPAR) Biomarker Activity (AID 2282998); conditions: BioMAP 3C HUVEC, uPAR biomarker ELISA; actives raise or lower the signal
Procedure, shortened: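 HUVEC primary cells; 24 h post-dose; uPAR by ELISA; gain or loss of signal fitted bidirectionally vs DMSO baseline.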

[16] = BSK_3C_VCAM1: BioMAP Diversity Plus: 3C Assay for Vascular cell adhesion molecule 1 (VCAM1) Biomarker Activity (AID 2282999); conditions: BioMAP 3C HUVEC, VCAM1 ELISA, cytokine-stimulated; actives raise or lower the signal
Procedure, shortened: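 Vascular primary endothelium (human umbilical vein) was exposed to chemicals and assayed 24 h later. VCAM-1 levels came from ELISA, with DMSO serving as baseline for bidirectional fitting.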

[17] = BSK_4H_Eotaxin3: BioMAP Diversity Plus: 4H Assay for Eotaxin 3 Biomarker Activity (AID 2283000); conditions: primary human endothelial cells (HUVEC); actives raise or lower the signal
Procedure, shortened: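 Readout is Eotaxin-3 (CCL26) level by ELISA in primary human umbilical vein endothelial cells harvested 24 h after chemical exposure; activity fitted in both directions against DMSO control.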

[18] = read-out: Intercellular Adhesion Molecule 1 (ICAM1), ICAM1 (gene 3383); experiment: BSK_3C_ICAM1: BioMAP Diversity Plus: 3C Assay for Intercellular Adhesion Molecule 1 (ICAM1) Biomarker Activity (AID 2283003); conditions: primary human endothelial cells (HUVEC); actives raise or lower the signal
Procedure, shortened: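 ELISA read-out of ICAM-1; HUVEC (primary human), 3C system, 24 h post-dosing; bidirectional fit vs DMSO baseline.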

[19] = BSK_3C_Proliferation: Cell Proliferation Assessment in the BioMAP Diversity Plus: 3C Assay (AID 2283006); conditions: primary human endothelial cells (HUVEC)
Procedure, shortened: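 HUVEC, sub-confluent; 48 h chemical exposure; 10% TCA fix, 0.1% SRB stain, A560 total protein. Gain or loss of signal fitted both directions vs DMSO control.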

Measured: AC50

COc1ccccc1[N+](=O)[O-]
inactive: [1] | [2] | [3] | [4] | [5] | [6]

CCC(=O)OCCOc1ccccc1
inactive: [1] | [2] | [3] | [4] | [7] | [8]

CC(O)C1CCCCC1 (configuration not stated)
inactive: [1] | [2] | [3] | [4] | [7] | [9] | [10] | [11]

CCOc1ccc(N=Nc2ccc(C=Cc3ccc(N=Nc4ccc(OCC)cc4)cc3S(=O)(=O)O)c(S(=O)(=O)O)c2)cc1
inactive: [1] | [2] | [3] | [4] | [5] | [12] | [13] | [10] | [11]

C=CCCCCCCCCCC
inactive: [1] | [2] | [3] | [4] | [5] | [12] | [10] | [8]

C=C1C[C@]23C[C@@]1(O)CC[C@H]2[C@@]12C=C[C@H](O)[C@@](C)(C(=O)O1)[C@H]2[C@@H]3C(=O)O
inactive: [1] | [2] | [3] | [4] | [12] | [10]

CCc1ncc(C)[nH]1
inactive: [1] | [2] | [3] | [4] | [5] | [12] | [10] | [6]

C=CC(C)(O)CCC=C(C)C (configuration not stated)
inactive: [1] | [2] | [3] | [4] | [14] | [15] | [16] | [17] | [7] | [18] | [13] | [19] | [10] | [6] | [8]
active: [17] 149 nM
